Test results as given in PubChem BioAssay (NCI).
This is part of a sample that, as a whole, favours compounds with a hit. Of some 83,000 tested, about 20% had one in any assay.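 48-hour exposure, single concentration, 96-well plates; percent growth endpoint where 0 means no net growth. Active: below 10.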 A number with no mark means an inactive call. The source made the active and inactive calls.

The compounds below were run on SW-620 colon (assay: NCI-60 one-dose screen, 48 h (100 = growth as untreated, 0 = no growth, -100 = all killed)). Details: 10 µM unless noted.
Compound `O=C(Nc1cnc(Nc2ccc(N3CCOCC3)nc2)nc1Oc1ccc(C(F)(F)F)cc1)c1ccncc1` has a growth of 97.5%. `O=C(N/N=C\c1cccc([N+](=O)[O-])c1)N/N=C/c1cccc([N+](=O)[O-])c1` gave a growth of 103%. With `Oc1ccc(/C=C/c2ccc(O)cc2)cc1` the growth was 65.4%. Work on `CCNC(=O)Oc1ccc(/C(=C(/CC)Cc2ccccc2)c2ccc(OCCN3CCCC3)cc2)cc1` yielded a growth of 99.6%. `NNCCc1ccc(NC(=O)CCCc2ccc(C(=O)Nc3ccccc3N)cc2)cc1` showed a growth of 57.5%. `COC(=O)CCC/C=C\C[C@H]1C=CC(=O)/C1=C/C[C@@H](O)C/C=C\CC(F)(F)F` was tested, and the growth was -36% (active). With `CCCCC#Cc1c(I)n(C)c(=O)[nH]c1=O` the growth was -93.2% (active). Work on `N#CC1CCc2c(c(-c3ccc4nc(N)sc4c3)nc3ccc4[nH]ncc4c23)C1` (stereo not drawn) yielded a growth of 39.1%. Work on `O=C(Cc1ccc(/C=C/C(=O)c2ncc[nH]2)cc1)Nc1cc(C(F)(F)F)cc(C(F)(F)F)c1` yielded a growth of 53.5%. In the case of `O=c1nc(-c2ccccc2)c2cc(-c3ccc(C(F)(F)F)nc3)ccc2[nH]1`, the growth is reported as 101%. In the case of `CO[C@H]1CC(=O)n2c3ccccc3c3c4c(c5c6ccccc6n1c5c32)C(=O)NC4=O`, the growth is reported as 32.8%. With `COc1cc(C2C(C(=O)OCc3ccccc3)=C(C)NC(C)=C2C(=O)OCc2ccccc2)cc(OC)c1OC` the growth was 40.3%. For `Cc1cc2c(cc1C)N(C(=O)CCl)CC(=O)N2`, the growth was -48.2% (active). `Cc1ccc(S(=O)(=O)Oc2ccc3sc4cccc(NCCN(C)C)c4c(=O)c3c2)cc1` was tested, and the growth was -92.4% (active). With `COc1ccc2c(c1)/C(=N/c1n[nH]c(=S)s1)C(=O)N2` the growth was 91.3%. Compound `O=C(Cc1ccc(NC(=O)c2cccc(Cl)c2)cc1)NCc1ccccc1` has a growth of 25.3%. In the case of `COc1ccc(-c2n[nH]c(=O)c3nc(NC(=S)Nc4ccc(Oc5ccccc5)cc4)sc23)cc1`, the growth is reported as 96.8%. In the case of `C=CCn1c(SCC(=O)Nc2ccc(/C(C)=N/O)cc2)nnc1-c1cc(-c2ccc(S(N)(=O)=O)cc2)nc2ccccc12`, the growth is reported as 84.2%. For `C=C1CC[C@@H]2C(C)(C)[C@@H](O)CC[C@@]2(C)[C@@H]1COc1ccc2ccc(=O)oc2c1`, the growth was 99.4%. Work on `O=C(O)COc1ccc(Cl)c(Cl)c1` yielded a growth of 109%. For `O=C1Nc2ccccc2C1(c1c[nH]c2ccccc12)c1c[nH]c2ccccc12`, the growth was 77%. `COc1cc(Cl)c(C)cc1NC(=O)c1cc2ccccc2cc1O` gave a growth of 21.2%. `C/C(=N\O)[C@@H]1CC[C@]2(CO)CC[C@]3(C)[C@H](CC[C@@H]4[C@@]5(C)CCCNC(C)(C)[C@@H]5CC[C@]43C)[C@@H]12` gave a growth of 88.5%. Compound `Cc1cccc(N2CCC(=O)NC2=S)c1` has a growth of 103%. Compound `Nn1c(=O)c(=O)[nH]c2c(cnn2-c2ccccc2)c1=O` has a growth of 110%. `O=C(Cn1nnc2ccccc21)N/N=C/c1c[nH]c2ccccc12` gave a growth of 25.3%. With `O=C(O)/C=C/C(=O)Nc1cccc(Cn2nnc3cc(Cl)c(Cl)cc32)c1` the growth was 96.3%. For `CN1CCN(Cc2ccc(NC(=O)c3cncc(C#Cc4cnc(N)c5ccc(F)cc45)c3)cc2C(F)(F)F)CC1`, the growth was -64.4% (active). Compound `Cc1ccc2c(-c3nnc(N)s3)cc(=O)oc2c1C` has a growth of 97.8%. `CCOc1ccc(-n2nc(C(=O)NCc3ccccc3OC)nc2-c2cc(OC)c(OC)c(OC)c2)cc1` gave a growth of 58%. In the case of `CC1=C(CCC(C)NCc2ccc(OCCCN3CCCCC3)cc2)C(C)(C)CCC1` (stereo not drawn), the growth is reported as -80.3% (active). `Cc1nc2ccccc2c(/C=C/c2ccccc2)c1C(=O)/C=C/c1ccccc1` was tested, and the growth was -65.6% (active). `CCN(CC)CCN1C(=O)c2c(c(C)c3c(oc4ccc(O)cc43)c2C)C1=O` was tested, and the growth was 2.51% (active). In the case of `COc1ccc(Cn2cc(C(=O)N=Nc3c(O)[nH]c4c(C)cccc34)nn2)cc1`, the growth is reported as 57.5%. `FC(F)(F)Oc1cccc(-c2cnc3ccc(-c4ccncc4)nn23)c1` showed a growth of 23.2%. `Cc1c2cccnc2c(C)c2c1c1cc(CO)ccc1n2C` gave a growth of 15.8%. For `CNCc1cccc2c1OCCOCCOCCNS(=O)(=O)c1ccc(cc1)-c1cnc(N)c(n1)C(=O)N2`, the growth was 15.5%. For `CNC(C)[C@H]1CCC2C3CC=C4C(=O)[C@@H](NC(=O)C=C(C)C)CC[C@]4(C)C3CC[C@@]21C` (stereo partly drawn), the growth was -52% (active). For `C=C1C(=O)O[C@H]2[C@H]1CC/C(COC(=O)/C=C\C(=O)NCc1ccc(Cn3c(=O)sn(CCCCC)c3=O)cc1)=C\CC[C@@]1(C)O[C@@H]21`, the growth was 19.2%.

These compounds were tested on MCF7 breast in the same assay as above. Details: 10 µM unless noted.
`O=C(Nc1cnc(Nc2ccc(N3CCOCC3)nc2)nc1Oc1ccc(C(F)(F)F)cc1)c1ccncc1` gave a growth of 77.3%. `O=C(N/N=C\c1cccc([N+](=O)[O-])c1)N/N=C/c1cccc([N+](=O)[O-])c1` was tested, and the growth was 66.5%. Compound `Oc1ccc(/C=C/c2ccc(O)cc2)cc1` has a growth of 33.1%. Compound `CCNC(=O)Oc1ccc(/C(=C(/CC)Cc2ccccc2)c2ccc(OCCN3CCCC3)cc2)cc1` has a growth of 35.9%. In the case of `NNCCc1ccc(NC(=O)CCCc2ccc(C(=O)Nc3ccccc3N)cc2)cc1`, the growth is reported as 57.8%. With `COC(=O)CCC/C=C\C[C@H]1C=CC(=O)/C1=C/C[C@@H](O)C/C=C\CC(F)(F)F` the growth was 4.67% (active). Work on `CCCCC#Cc1c(I)n(C)c(=O)[nH]c1=O` yielded a growth of 52.3%. Compound `N#CC1CCc2c(c(-c3ccc4nc(N)sc4c3)nc3ccc4[nH]ncc4c23)C1` (stereo not drawn) has a growth of 21.7%. With `O=C(Cc1ccc(/C=C/C(=O)c2ncc[nH]2)cc1)Nc1cc(C(F)(F)F)cc(C(F)(F)F)c1` the growth was 7.59% (active). In the case of `O=c1nc(-c2ccccc2)c2cc(-c3ccc(C(F)(F)F)nc3)ccc2[nH]1`, the growth is reported as 86.8%. Compound `CO[C@H]1CC(=O)n2c3ccccc3c3c4c(c5c6ccccc6n1c5c32)C(=O)NC4=O` has a growth of 20.1%. With `COc1cc(C2C(C(=O)OCc3ccccc3)=C(C)NC(C)=C2C(=O)OCc2ccccc2)cc(OC)c1OC` the growth was 10.4%. `Cc1cc2c(cc1C)N(C(=O)CCl)CC(=O)N2` gave a growth of 19.6%. For `Cc1ccc(S(=O)(=O)Oc2ccc3sc4cccc(NCCN(C)C)c4c(=O)c3c2)cc1`, the growth was -86.7% (active). `COc1ccc2c(c1)/C(=N/c1n[nH]c(=S)s1)C(=O)N2` gave a growth of 25.1%. Compound `O=C(Cc1ccc(NC(=O)c2cccc(Cl)c2)cc1)NCc1ccccc1` has a growth of 22.1%. `COc1ccc(-c2n[nH]c(=O)c3nc(NC(=S)Nc4ccc(Oc5ccccc5)cc4)sc23)cc1` was tested, and the growth was 96.8%. Work on `C=CCn1c(SCC(=O)Nc2ccc(/C(C)=N/O)cc2)nnc1-c1cc(-c2ccc(S(N)(=O)=O)cc2)nc2ccccc12` yielded a growth of 43.3%. Work on `C=C1CC[C@@H]2C(C)(C)[C@@H](O)CC[C@@]2(C)[C@@H]1COc1ccc2ccc(=O)oc2c1` yielded a growth of 50.2%. For `O=C(O)COc1ccc(Cl)c(Cl)c1`, the growth was 108%. In the case of `O=C1Nc2ccccc2C1(c1c[nH]c2ccccc12)c1c[nH]c2ccccc12`, the growth is reported as -1.78% (active). Work on `COc1cc(Cl)c(C)cc1NC(=O)c1cc2ccccc2cc1O` yielded a growth of 17.2%. For `C/C(=N\O)[C@@H]1CC[C@]2(CO)CC[C@]3(C)[C@H](CC[C@@H]4[C@@]5(C)CCCNC(C)(C)[C@@H]5CC[C@]43C)[C@@H]12`, the growth was 50.9%. With `Cc1cccc(N2CCC(=O)NC2=S)c1` the growth was 97.1%. In the case of `Nn1c(=O)c(=O)[nH]c2c(cnn2-c2ccccc2)c1=O`, the growth is reported as 99.4%. In the case of `O=C(Cn1nnc2ccccc21)N/N=C/c1c[nH]c2ccccc12`, the growth is reported as 22%. `O=C(O)/C=C/C(=O)Nc1cccc(Cn2nnc3cc(Cl)c(Cl)cc32)c1` was tested, and the growth was 89%. Work on `CN1CCN(Cc2ccc(NC(=O)c3cncc(C#Cc4cnc(N)c5ccc(F)cc45)c3)cc2C(F)(F)F)CC1` yielded a growth of 13.2%. `Cc1ccc2c(-c3nnc(N)s3)cc(=O)oc2c1C` showed a growth of 93.4%. `CCOc1ccc(-n2nc(C(=O)NCc3ccccc3OC)nc2-c2cc(OC)c(OC)c(OC)c2)cc1` showed a growth of 22.1%. `CC1=C(CCC(C)NCc2ccc(OCCCN3CCCCC3)cc2)C(C)(C)CCC1` (stereo not drawn) was tested, and the growth was -58.4% (active). `Cc1nc2ccccc2c(/C=C/c2ccccc2)c1C(=O)/C=C/c1ccccc1` gave a growth of 17%. With `CCN(CC)CCN1C(=O)c2c(c(C)c3c(oc4ccc(O)cc43)c2C)C1=O` the growth was 4.29% (active). Work on `COc1ccc(Cn2cc(C(=O)N=Nc3c(O)[nH]c4c(C)cccc34)nn2)cc1` yielded a growth of 84.9%. In the case of `FC(F)(F)Oc1cccc(-c2cnc3ccc(-c4ccncc4)nn23)c1`, the growth is reported as 10.7%. In the case of `Cc1c2cccnc2c(C)c2c1c1cc(CO)ccc1n2C`, the growth is reported as 6.87% (active). With `CNCc1cccc2c1OCCOCCOCCNS(=O)(=O)c1ccc(cc1)-c1cnc(N)c(n1)C(=O)N2` the growth was 11.8%. With `CNC(C)[C@H]1CCC2C3CC=C4C(=O)[C@@H](NC(=O)C=C(C)C)CC[C@]4(C)C3CC[C@@]21C` (stereo partly drawn) the growth was -41.8% (active). With `C=C1C(=O)O[C@H]2[C@H]1CC/C(COC(=O)/C=C\C(=O)NCc1ccc(Cn3c(=O)sn(CCCCC)c3=O)cc1)=C\CC[C@@]1(C)O[C@@H]21` the growth was 36.6%.
